NR2F2 inh = NR2F2 transcriptional activity inhibitors, primary screen, cell-based, luciferase reporter, HEK293T, luminescence | COUP transcription factor 2 (Homo sapiens), P24468 | HEK293T NGFI-A luciferase reporter | inhibition, % at 8.6 µM | actives 0.7% (n = 370,000);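 active means inhibition above a per-plate cutoff, mean inhibition of test wells between control levels plus 3 SD, cut at about 38% in these data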;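 further: cells cotransfected with COUP-TFII expression vector driving the NGFI-A reporter; 0% = median of COUP-TF2 test wells and 100% = reporter-only cells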
Target sequence (P24468 whole entry, looked up): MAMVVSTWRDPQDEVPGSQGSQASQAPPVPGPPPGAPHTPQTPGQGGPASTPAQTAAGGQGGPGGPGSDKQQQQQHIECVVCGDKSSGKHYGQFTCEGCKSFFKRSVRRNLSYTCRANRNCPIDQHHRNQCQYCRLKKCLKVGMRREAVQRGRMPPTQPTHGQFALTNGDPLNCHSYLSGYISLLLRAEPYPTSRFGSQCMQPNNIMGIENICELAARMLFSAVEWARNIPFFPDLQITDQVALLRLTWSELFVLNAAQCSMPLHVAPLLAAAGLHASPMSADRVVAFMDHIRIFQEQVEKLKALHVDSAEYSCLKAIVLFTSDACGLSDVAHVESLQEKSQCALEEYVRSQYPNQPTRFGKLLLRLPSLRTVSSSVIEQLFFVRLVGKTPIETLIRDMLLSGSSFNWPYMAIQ
H9c2 TAG inh = inhibitors of triacylglycerol accumulation, primary screen, cell-based, uHTS, fluorescence, H9c2. H9c2 cells, Nile Red lipid (TAG) fluorescence; cells loaded with 200 µM oleic acid. inhibition, % at 12.5 µM. actives 0.66% (n = 230,000). AID 651582, 2012;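 active means pattern-corrected inhibition of lipid staining of at least 50% with the nuclear-stain viability signal not falling by more than 50%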;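 further: 0% = DMSO wells and 100% = triacsin C control wells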
H9c2 protect = cardioprotection against H2O2-induced cell death, primary screen, uHTS, H9c2 cells, ATPLite luminescence | AID 588492, 2011 | actives 0.63% (n = 360,000) | H9c2 cardiomyocytes, H2O2 injury protection, 2 h | protection from H2O2 cell death, % at 20 µM;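 active means compounds giving at least 50% protection of heart cells from peroxide-induced death in the single-dose screen, raw or plate-pattern-corrected value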;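 further: 0% = DMSO wells with peroxide and 100% = DMSO wells without peroxide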
Gli-Sufu antag = Gli-Sufu pathway antagonists, primary screen, luciferase luminescence, Sufu-KO-LIGHT cells, uHTS; Sufu-KO-LIGHT fibroblasts, Gli luciferase reporter luminescence; inhibition, % at 5 µM; actives 0.74% (n = 340,000);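 active means inhibition above about 55%, limit read from the data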;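 further: 0% = DMSO-treated cells and 100% = wells with medium but no cells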
Jurkat NFkB inh = inhibitors of induced NF-kB luciferase reporter, primary screen, TCR NF-kB activation inhibitor project, cell-based, luminescence, uHTS; Jurkat, PMA/ionomycin-induced NF-kB luciferase reporter; inhibition, % at 4 µM; actives 0.53% (n = 330,000); AID 435003, 2010; in the data active means inhibition above about 50%
697 NFkB inh = inhibitors of PMA/ionomycin-induced NF-kB reporter, 697 cells, primary screen, B-cell NF-kB inhibitor project, cell-based, luminescence, uHTS; actives 0.33% (n = 330,000); AID 435022, 2010; 697 B-cell NF-kB luciferase reporter, 16 h; inhibition, % at 4 µM; in the data active means inhibition above about 35%
An asterisk follows results filed as active; x = not tested or not shown. Hits are enriched below; roughly 2.6% of the tested compounds scored in any of these assays.

SMILES	NR2F2 inh	H9c2 TAG inh	H9c2 protect	Gli-Sufu antag	Jurkat NFkB inh	697 NFkB inh
COc1cc([N+](=O)[O-])cc(/C=N/NC(=O)C(C)Nc2ccccc2C)c1O (stereo not drawn)	10	x	63*	1	-4	-6
CCCN(CCC)Cc1cc2ccccc2c2c1COC2	6	-5	9	2	3	6
COc1ccccc1-c1cc(C(=O)NC2CCN(C)CC2)c2ccc(Cl)c(C)c2n1	-8	103*	-16	6	44	20
CCCCC(=O)N(Cc1ccccc1)c1ccccc1C(=O)Nc1cc(OC)ccc1OC	-4	x	x	x	x	x
Cn1c(NCc2ccco2)nc2c1c(=O)n(Cc1ccc(Cl)cc1)c(=O)n2C	-13	-38	51*	2	-10	-18
O=C(c1ccc2c(c1)OCO2)N1CCC(Oc2cccnc2)CC1	6	x	x	x	x	x
C[C@@H]1Cc2cc(O)cc(O)c2C(=O)O1	-3	x	x	x	x	x
CCOC(=O)c1c(NC(=O)C(=O)N/N=C/c2ccc(O)c(OC)c2)sc2c1CCCCC2	10	x	53*	5	-18	2
CC(C)NC(=O)N[C@H]1C[C@@H]2O[C@H](CO)CC[C@@H]2O[C@@H]1CCc1ccc(-c2ccc(F)cc2)cc1	-2	x	x	x	x	x
COC(=O)[C@]12C[C@H](CC(=O)NCc3ccc(OC)c(OC)c3)C(=O)N(CCC3=CCCCC3)C1=C[C@H](C(C)C)O[C@@H]2C1CC1	21	x	x	x	x	x
O=C(COc1nsnc1N1CCOCC1)N/N=C/c1ccccc1O	-10	x	73*	9	-6	-1
CSCC[C@H](NC(=O)OC(C)(C)C)C(=O)N/N=C/c1cccc2cccnc12	15	24	52*	-9	0	-19
O=C(OC12CCCN(C1)/C(=C/c1cccc(Cl)c1)C2)c1ccccc1 (stereo not drawn)	7	x	x	x	x	x
CC(C)Cn1c(N)c(C(=O)COC(=O)CCc2nc3ccccc3c(=O)[nH]2)c(=O)n(C)c1=O	16	-7	54*	-6	2	-1
CC1CCC(C(C)C)C(OC(=O)Cn2c(-c3ccc(F)cc3)[n+](C)c3ccccc32)C1 (stereo not drawn)	25	x	-28	81*	37	-106
O=C(c1ccc(Cl)cc1)c1cnc(-c2ccc(Cl)cc2)s1	8	8	-4	-99	-17	7
Cc1c(Nc2cc(Cl)c3nonc3c2[N+](=O)[O-])c(=O)n(-c2ccccc2)n1C	4	102*	-24	45	18	10
COc1ccc(COc2cc(-c3cccc(OC)c3)nc3ccc(NC(=O)c4ccc(OC)cc4)cc23)cc1	-73	57*	58*	19	31	21
COc1ccc(NCc2n[nH]c(=O)c3ccccc23)cc1	-28	1	76*	-5	-13	-2
O=c1[nH]c(CSc2nnc(-c3cccnc3)n2C2CCCCC2)nc2ccccc12	9	x	89*	-6	4	10
COc1ccccc1NC(=O)COc1ccc(/C=N/NC(=O)c2cccnc2)cc1	-23	x	51*	7	-19	11
COc1ccc(N2C[C@@]3(O)CC[C@@H](O)[C@@H](OC)[C@@H]3[C@@](C)(O)[C@@H]2CC=C(C)C)cc1	-28	x	x	x	x	x
COc1ccc(-c2cc(C(F)F)n3ncc(C(=O)Nc4ccc(C(=O)N5CCOCC5)cc4)c3n2)cc1	0	45	71*	25	21	-3
COc1ccc(N2CC(C)Cn3c2nc2c3c(=O)n(Cc3ccccc3)c(=O)n2C)c(OC)c1 (stereo not drawn)	-4	6	16	21	-3	4
Cc1ccc(-c2nc(NCCCO)c3ccccc3n2)cc1	-1	8	-2	1	-11	-5
SMILES	NR2F2 inh	H9c2 TAG inh	H9c2 protect	Gli-Sufu antag	Jurkat NFkB inh	697 NFkB inh
CCN(CC)CCNc1nc2c(c(=O)[nH]c(=O)n2C)n1CC(O)COc1ccc(Cl)cc1Cl (stereo not drawn)	11	x	14	4	-11	13
Cc1sc2nc(SCC(=O)N3CCOCC3)[nH]c(=O)c2c1C	-2	7	61*	-2	2	8
O=[N+]([O-])c1ccc(O)c(/C=N/Nc2ncnc3c2cnn3-c2ccccc2)c1	-15	x	9	58*	21	5
COc1cc(-c2cc(=O)c3ccc(O)cc3o2)cc(OC)c1OC	-21	x	3	x	x	x
CCc1sc(C(=O)Nc2nccs2)cc1C	-65	x	-15	-29	-103	-51
CN(C)C1CCN(Cc2cc(COCc3ccccc3)c3cccnc3c2O)C1 (stereo not drawn)	x	46	35	57*	25	-61
O=C(CN1CCc2onc(-c3cccc(-n4cc(CO)nn4)c3)c2C1=O)N1CCOCC1	1	x	x	x	x	x
S=C(Nc1ccc(N2CCOCC2)cc1)Nc1ccc2nc(-c3ccco3)c(-c3ccco3)nc2c1	-13	26	56*	1	-7	18
O=C(NC(O)C(=O)c1cccs1)c1cccnc1 (stereo not drawn)	-5	8	83*	-8	-13	8
COc1cc(-c2nnc(-c3ccccc3)o2)cc(OC)c1OC	-4	2	36	-4	-9	24
CCCCCCCOC(=O)C[N+](C)(C)CCOC1CC2CCC1(C)C2(C)C (stereo not drawn)	19	34	-31	82*	x	x
COc1cc(/C=C(\C#N)C(=O)c2ccc(O)c(O)c2)cc(I)c1O	-1	-13	62*	-3	13	-11
Cc1c(OCC(=O)NCCN2CCOCC2)ccc2c1oc(=O)c1ccccc12	-13	x	61*	38	0	4
Cc1ccc(C)c(-c2nc3ccc(N)cc3[nH]2)c1	8	-1	-7	42	42	-14
O=CNc1cc(-c2ccc(C(=O)NC3CC3)cc2)cn2c(-c3ccccc3)cnc12	-8	14	72*	x	x	x
CCCCCCCCN1CN2Cc3ccccc3C2CS1(=O)=O (stereo not drawn)	0	x	x	x	x	x
C#CCCCN([C@H](C(=O)OC)C(C)C)S(=O)(=O)c1ccc(F)cc1Br	16	x	x	x	x	x
Cc1ccc(-c2cc(C(=O)N=Nc3c(O)[nH]c4ccccc34)[nH]n2)cc1C	21	x	x	x	x	x
CCOc1ccc(C(=O)N/N=C/c2cccc3cccnc23)cc1	-5	8	15	6	-1	13
Cc1ccc(S(=O)(=O)NCC2CCN(C(=O)C(=O)c3cccs3)CC2)cc1	-16	x	x	x	x	x
Cc1ccc(-c2oc3ccccc3c(=O)c2O)cc1	-5	10	74*	-5	-36	1
COc1cccc(C(=O)N/N=c2\oc3c(OC)cccc3cc2C(=O)NCc2ccccc2)c1	-13	x	76*	33	10	10

Assay outcomes as filed in PubChem.
